We go through 26 compounds from PubChem BioAssay (NCATS).

Common to all, as to assay: qHTS profiling for inhibitors of Plasmodium falciparum proliferation (AID 504749); further: nearly all actives have a fitted effect of over 60% in size
Common to all, as to details: P. falciparum in erythrocytes, SYBR Green DNA, 72 h; series mostly up to 28.7 µM

In assay [1] the test system is DIV17. The essentials: (§1)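 In a 72 h erythrocytic culture (37 C, humidified, 5% CO2) at 2.5% hematocrit and 0.3% starting parasitemia, compounds were tested; SYBR Green I in detergent lysis buffer stained parasite DNA overnight.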
Assay [2] deals with DIV30. The essentials:
as §1

Assay [3] concerns Dd2. The essentials: as §1
In assay [4] the test system is ECU. The essentials:
as §1

For assay [5], the system named is FAB9. The essentials: as §1
For assay [6], the system named is GB4. The essentials: as §1
In assay [7] the test system is HB3. The essentials:
as §1

Assay [8] relates to ICS. The essentials: as §1
The subject of assay [9] is JCK. The essentials:
as §1

In assay [10] the test system is N140. The essentials:
as §1

Molecules are shown by their SMILES. Results filed as inconclusive are left out. Activity calls are given as the source filed them. The call rests on the fitted dose curve; in most records, active means well fitted inhibition curve with a large enough effect; inconclusive means small, poorly fitted or top-dose-only effect; inactive means flat fitted curve, though single readings scatter.
Potency means the concentration at half of the fitted maximal effect.

Regarding `Cc1ccc(Cl)c(O)c1`, the Potency entry in [1], in [2], in assay [3], in [4], in assay [5] and in [6] was “inactive” throughout. In addition, the Potency entry in assay [7], in assay [8], in assay [9] and in assay [10] was “inactive” throughout.

On to `O=C(O)COc1ccccc1`, for which the Potency entry in assay [1], in assay [2], in [3], in [4], in [5] and in [6] was “inactive” throughout. The Potency result in [7], in assay [8], in assay [9] and in [10] was “inactive” in each case.

As for `O=C(O)C(Cl)Cl`, the Potency result in assay [1], in assay [2], in assay [3], in assay [4], in assay [5] and in [6] was “inactive” throughout. In addition, the Potency result in [7], in assay [8], in [9] and in assay [10] was “inactive” in each case.

Regarding `Cc1cc(O)ccc1Cl`, the Potency result in [1], in assay [2], in assay [3], in assay [4], in [5] and in [6] was “inactive” each time. Further, the Potency result in assay [7], in assay [8], in [9] and in [10] was “inactive” in each case.

Consider `C[C@]12CCC(=O)C(O)=C1CC[C@@H]1[C@H]3CCC(=O)[C@@]3(C)CC[C@@H]12`, for which the Potency result in assay [2], in [3], in assay [4], in assay [5], in assay [6] and in assay [7] was “inactive” each time. Moreover, the Potency entry in [8] and in assay [9] was “inactive” in each case.

On to `C#CC1(O)CCC2C3CCC4=CC(=O)CCC4(C)C3CCC21C` (configuration not stated), for which the Potency entry in assay [1], in assay [2], in assay [3], in [4], in assay [5] and in [6] was “inactive” in each case. Moreover, the Potency entry in assay [7], in assay [8], in [9] and in assay [10] was “inactive” in each case.

Regarding `CCCCCCCCCC(CC)c1ccc(S(=O)(=O)O)cc1` (configuration not stated), the Potency entry in assay [1], in assay [2], in assay [3], in assay [4], in assay [5] and in [6] was “inactive” throughout. Besides, the Potency result in assay [7], in [8], in [9] and in [10] was “inactive” in each case.

On to `CCCCCCCCCCCCCCCC[N+](C)(C)C`, for which the Potency is 8.49 µM (active) in assay [1], 8.91 µM (active) in [4], 4.78 µM (active) in [6] and 7.08 µM (active) in assay [8].

`COC(=O)[C@@H](N)CCCN=C(N)N[N+](=O)[O-]`: the Potency entry in [1], in [2], in [3], in assay [4], in assay [5] and in assay [6] was “inactive” in each case. For the same compound, the Potency result in assay [7], in assay [8], in assay [9] and in [10] was “inactive” throughout.

`CN[C@@H]1C[C@@H](c2ccc(Cl)c(Cl)c2)c2ccccc21`: the Potency in assay [1] is 7.57 µM (active); in [3] it was 10 µM (active); in assay [8] it was 10 µM (active). The Potency result in assay [5] and in assay [9] was “inactive” in each case.

With `CCCCc1ccc(C(=O)O)nc1`, the Potency entry in assay [1], in assay [2], in [3], in assay [4], in [5] and in [6] was “inactive” in each case. Also, the Potency result in assay [7], in assay [8], in assay [9] and in assay [10] was “inactive” each time.

Regarding `CC(=O)[O][Hg][c]1ccccc1`, the Potency in assay [1] is 4.26 µM (active); in assay [3], 0.126 µM (active); in [4], 10 µM (active); in assay [5], 3.98 µM (active); in assay [6], 4.26 µM (active); in assay [7], 6.31 µM (active). The Potency is 3.55 µM (active) in [8], 3.98 µM (active) in assay [9] and 3.55 µM (active) in assay [10].

For the compound `NC1=NC(=O)N2CC12` (configuration not stated), the Potency result in assay [2], in [5], in [9] and in [10] was “inactive” each time. Besides, the Potency in assay [8] is 11.2 µM (active).

Regarding `CC(=O)OCC1=C(C(=O)O)N2C(=O)[C@@H](N)[C@@H]2SC1`, the Potency entry in [1], in assay [2], in assay [3], in [4], in assay [5] and in assay [6] was “inactive” in each case. Further, the Potency result in [7], in assay [8] and in assay [9] was “inactive” each time.

Turning to `C1CCC(NC2CCCCC2)CC1`, the Potency entry in assay [1], in assay [2], in [3], in assay [4], in assay [5] and in [6] was “inactive” throughout. Moreover, the Potency result in [7], in assay [8], in assay [9] and in [10] was “inactive” each time.

On to `CC(C)NC(C)Cc1ccc(I)cc1` (configuration not stated), for which the Potency result in assay [4], in [5], in [7], in assay [8], in [9] and in [10] was “inactive” throughout.

Take `COC(=O)c1cncn1C(C)c1ccccc1` (configuration not stated): the Potency entry in assay [1], in assay [2] and in assay [6] was “inactive” in each case.

With `CN(C)[C@@H]1C(=O)C(C(N)=O)=C(O)[C@@]2(O)C(=O)C3=C(O)c4c(O)cccc4[C@@](C)(O)[C@H]3[C@H](O)[C@@H]12`, the Potency result in assay [1], in [4], in assay [5] and in assay [9] was “inactive” each time. In addition, in assay [3], the Potency was 3.55 µM (active).

`CC[N+]1(CCOC(=O)C(O)(c2ccccc2)c2ccccc2)CCCCC1`: the Potency result in [1], in [2], in [3], in assay [4], in assay [5] and in assay [6] was “inactive” in each case. Besides, the Potency entry in assay [7], in assay [8], in assay [9] and in [10] was “inactive” each time.

In the case of `O=[N+]([O-])c1ccc([As](=O)(O)O)cc1`, the Potency in [1] was 12 µM (active); in assay [2], 8.49 µM (active); in assay [3], 3.98 µM (active); in assay [4], 3.55 µM (active); in [6] it was 8.49 µM (active); in assay [7] it was 12.6 µM (active). For the same compound, the Potency in assay [8] is 8.91 µM (active); in assay [10], 4.47 µM (active).

As for `NC(=O)CN1CC(O)CC1=O` (configuration not stated), the Potency entry in assay [1], in assay [2], in assay [3], in assay [4], in assay [5] and in [6] was “inactive” throughout. The Potency entry in assay [7], in assay [8], in [9] and in assay [10] was “inactive” in each case.

With `C=CCN1CC[C@]23CCCCC2[C@H]1Cc1ccc(O)cc13` (some centres not stated), the Potency result in assay [1], in assay [2], in [4], in assay [5], in [7] and in assay [8] was “inactive” each time. The Potency result in assay [9] and in assay [10] was “inactive” each time. The Potency in assay [3] is 11.2 µM (active).

In the case of `CN1C2CCC1CC(OC(=O)c1cc(Cl)cc(Cl)c1)C2` (configuration not stated), the Potency result in [2], in [3], in assay [5], in assay [6], in [7] and in assay [9] was “inactive” throughout. In assay [10], the Potency result was “inactive”.

As to `COC(C)(C)CCCC(C)C/C=C/C(C)=C/C(=O)OC(C)C` (configuration not stated), the Potency result in [5] was “inactive”.

In the case of `CCCN1CCC[C@H](c2cccc(O)c2)C1`, the Potency result in [2], in assay [4], in assay [5], in assay [7], in assay [9] and in assay [10] was “inactive” each time.

In the case of `c1ccc(C2(c3ccccc3)CC2C2=NCCN2)cc1` (configuration not stated), the Potency entry in [2], in [3], in assay [4], in assay [5], in assay [7] and in assay [9] was “inactive” in each case. Also, in [10], the Potency entry is “inactive”.
